Assay outcomes as filed in PubChem BioAssay.
KLF5 inh: suppresses KLF5 promoter-driven expression; actives 0.23% (n = 290,000); inhibition, % at 5 µM; DLD-1 KLF5 promoter-luciferase reporter, luminescence;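 active = inhibition above a per-plate limit of that plate's mean compound inhibition plus 3 SD, cut at about 60% in these data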;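 also: 0% = DMSO wells and 100% = LY294002 at 200 µM; higher means less KLF5 promoter-driven luciferase light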
aSyn 5UTR inh: 5' untranslated region of α-synuclein, MLPCN primary screen; inhibition, % (tested at 7.5 µM); alpha-synuclein 5'UTR reporter, inhibitor activity; actives 0.82% (n = 300,000); in the data active = inhibition above about 60%;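 also: H4 neuroglioblastoma cells stably carrying SNCA 5'UTR luciferase fusion; 0% = DMSO wells and 100% = positive control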
Platelet DG rel: platelet dense granule release activity | human platelet-rich plasma, SFLLRN dense granule ATP release, luminescence | inhibition, %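 (compounds screened at 7.5 µM in platelet-rich plasma)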 | actives 0.22% (n = 300,000);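 active = mean replicate score, as percent of positive control, at or above 50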
Wee1 degr inh: human Wee1 degradation inhibition, primary screen; P30291; HeLa Luc-Wee1K328M stability, luciferase luminescence; 100% = proteasome inhibitor MG132 effect; reporter increase, % at 5 µM; actives 1.2% (n = 220,000); AID 1321;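 active = activation above the mean of all tested compounds plus 3 SD, set per screening run, cut at about 8.8% in these data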;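 also: cells exposed to compound for 20 h before luminescence read; 0% = DMSO alone and 100% = MG132 at 30 µM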
Target sequence (P30291 whole entry K328M): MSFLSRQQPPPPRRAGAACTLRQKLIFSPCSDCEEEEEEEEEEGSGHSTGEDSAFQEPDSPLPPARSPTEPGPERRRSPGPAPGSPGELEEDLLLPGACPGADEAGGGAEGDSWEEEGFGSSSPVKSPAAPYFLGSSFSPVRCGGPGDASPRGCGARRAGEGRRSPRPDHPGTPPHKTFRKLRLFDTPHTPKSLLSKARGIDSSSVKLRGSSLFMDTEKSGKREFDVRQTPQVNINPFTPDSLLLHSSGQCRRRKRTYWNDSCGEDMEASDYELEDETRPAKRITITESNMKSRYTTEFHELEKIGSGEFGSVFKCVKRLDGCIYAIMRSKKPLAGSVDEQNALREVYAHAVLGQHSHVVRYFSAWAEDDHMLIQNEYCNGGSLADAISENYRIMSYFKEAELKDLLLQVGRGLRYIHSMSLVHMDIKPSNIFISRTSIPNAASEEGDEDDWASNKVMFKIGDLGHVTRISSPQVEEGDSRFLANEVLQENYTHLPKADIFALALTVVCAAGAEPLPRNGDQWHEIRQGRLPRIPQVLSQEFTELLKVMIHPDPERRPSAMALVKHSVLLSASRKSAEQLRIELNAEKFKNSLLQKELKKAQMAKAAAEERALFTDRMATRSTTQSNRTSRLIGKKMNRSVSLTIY
HIF act: HIF pathway transcriptional activation; AID 1910; U2OS HRE-luciferase reporter, luminescence; normalized: DMSO 0%, desferrioxamine 100%; actives 0.32% (n = 300,000); activation, % at 7.5 µM (by protocol);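 active = mean activation of at least 10% of the iron chelator positive control signal, with at least half of replicates also reaching 10%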
* marks the source's active call; other numbers are inactive results; x = no result shown; + = active, no number. Shown are actives, neighbours in structure and some others; about 2.1% of the full set was active somewhere.

SMILES	KLF5 inh	aSyn 5UTR inh	Platelet DG rel	Wee1 degr inh	HIF act
O=C(NC1CCCCC1)C(c1cccnc1)N(CCc1ccccc1)C(=O)Cc1cccs1 (centres undefined)	-1	-8	-1	-3	-1
CCc1cc2cc(OC)ccc2nc1SCC(=O)NNC(=O)c1ccco1	-8	19	0	-1	0
COc1ccc(Cc2nnc(NC(=O)C(C)(C)C)s2)cc1	-26	-9	11	-2	0
CCCCCc1c(C)nc(Nc2ccc(F)cc2)[nH]c1=O	-10	-42	-112	-1	0
Cc1ccc(CCNC(=O)C2CCC(=O)N(Cc3ccccc3F)C2)o1 (centres undefined)	-43	-52	1	x	2
O=C(Nc1ccc(Cc2nc3ccccc3s2)cc1)c1ccncc1	-28	-25	-2	x	1
Cc1ccc(C(=O)N/C(=C\c2ccc(-c3ccccc3[N+](=O)[O-])o2)C(=O)NCCCN2CCOCC2)cc1	-28	71*	11	x	x
O=C(O)CN1C(=O)NC2(CCOc3ccccc32)C1=O (centres undefined)	-20	-10	5	9.8*	0
O=C(Nc1c[nH]c(=O)[nH]c1=O)c1ccccc1Cl	-46	22	1	x	-3
COC(=O)c1ccc(C(C(=O)NCc2ccccc2)N(Cc2ccco2)C(=O)c2cnccn2)cc1 (centres undefined)	-5	12	7	1	174*
CCn1cc(C(=O)OCC(=O)c2ccc(Cl)cc2)c(=O)c2ccc(C)nc21	0	19	-11	-1	1
Cc1ccn2c(Nc3ccccc3C)c(-c3ccccn3)nc2c1	-9	45	15	5	12*
Cc1ccc2oc(/N=C(\N)NC(=O)C3CC3)nc2c1	-14	5	1	9.3*	-3
COC(=O)c1ccc(NC(=O)c2ccc(NS(=O)(=O)c3cccc4cccnc34)cc2)cc1	-6	-10	-3	x	0
Nc1c(C(=O)O)sc2nc(-c3ccccc3)cc(-c3ccc(F)cc3)c12	-24	-12	6	4	0
Cc1cccc(-c2noc(CCC(=O)NCc3ccco3)n2)c1	-1	-10	3	5	0
CC(C)C(=O)NC(c1cccs1)c1cc([N+](=O)[O-])c2cccnc2c1O (centres undefined)	-17	53	-17	1	3
CC(=O)Nc1ccc(Nc2cc(C)nc3c(-c4ccccc4)cnn23)cc1	-3	x	x	-3	x
O=C(NCc1ccco1)c1cc(-c2ccccc2)on1	-118	-161	-4	-1	12*
COc1cccc(/C=N/Nc2ncnc(N)c2[N+](=O)[O-])c1OC	-23	27	32	-1	1
O=C(CCc1ccccc1)N/N=C/c1cc(Br)ccc1O	16	32	9	0	12*
CC(C)CC(=O)NC(=S)Nc1cccc(NC(=O)c2ccccc2Cl)c1	-93	3	-5	1	0
Cc1ccc(N2CC(=O)Nc3c(sc4nc(C)cc(C)c34)C2=O)cc1	-27	0	1	-3	26*
O=C(Nc1ccc(N2CCOCC2)cc1)c1cnccn1	44	67*	22	x	-2
O=C(CSc1nnc(NC(=O)c2c(F)cccc2F)s1)Nc1ccc(F)cc1	3	-47	1	10*	1
SMILES	KLF5 inh	aSyn 5UTR inh	Platelet DG rel	Wee1 degr inh	HIF act
COc1ccccc1OCC(=O)NCC1CCCN(Cc2cnn(C)c2C)C1 (centres undefined)	-11	9	0	x	0
Cc1cc(C)c(C(=O)CN2C(=O)NC3(CCCCCC3)C2=O)cc1C	-14	-72	0	3	1
Cc1c(C(=O)N/N=C/c2ccc(N(C)C)cc2)[nH]c2ccc(Cl)cc12	-21	73*	0	-1	1
c1ccc(CSc2ccc(-c3ccccn3)nn2)cc1	-108	-56	3	6	10*
CN(C)S(=O)(=O)Nc1ccccc1F	-14	14	10	-4	0
Clc1ccc(-c2nc(-c3ccncc3)no2)c(Cl)c1	x	-104	0	x	3
CCCN(CC(=O)Nc1cc(Cl)ccc1Cl)C(=O)CN1C(=O)C2CCCCC2C1=O (centres undefined)	-2	6	3	x	-1
CC(C)C1Oc2ccccc2N(CC(=O)N(Cc2ccccn2)CC2CCCO2)C1=O (centres undefined)	22	-6	-1	9.2*	0
COc1ncccc1-c1nnn(-c2ccc(Cl)nc2)n1	4	-74	-2	9.7*	2
CCC(C)c1ccc(S(=O)(=O)N2CCN(c3ccccn3)CC2)cc1 (centres undefined)	-26	-2	-2	x	-6
CC(=O)OCCc1c2ccccc2c(CCCN(C)C)c2ccccc12	x	103*	7	x	0
CC(C)(C)c1ccc(Oc2ccc(N)cn2)cc1	4	87*	7	-2	-5
COc1ccc(CNC(=O)c2csc(Cc3ccc(Cl)cc3)n2)cc1	5	1	4	9.5*	-1
Cc1oc(-c2ccc(Cl)cc2)nc1CS(=O)CC(=O)NC1CCCC1 (centres undefined)	-37	-1	12	x	0
COCCN=c1scc(-c2cccs2)n1/N=C/c1ccc(O)c(O)c1O	-34	67*	3	-3	0
O=C(NCc1ccco1)c1cc(-c2cccs2)on1	-144	-297	-3	2	21*
Cc1nn(C(C)C(=O)NC2CCCCCC2)c(=O)c2nn(-c3ccccc3)c(C)c12 (centres undefined)	-43	1	-2	x	0
COc1ccc2[nH]cc(CCNC(=O)C3CCCO3)c2c1 (centres undefined)	-28	5	10	11*	0
CCc1ccc(Nc2cc(=O)n(C3CCCCC3)c(=O)[nH]2)cc1	-63	-79	-3	2	0
CC(=O)NC(c1ccc(Cl)cc1Cl)c1ccc2cccnc2c1O (centres undefined)	59	86*	-5	x	246*
O=C(N/N=C/c1ccc([N+](=O)[O-])s1)c1ccccc1Br	-14	47	-5	2	-2
Cc1ccc(N(O)C(=O)NCCCCNC(=O)N(O)c2ccc(C)cc2)cc1	-84	-97	1	x	5
CCCCC(=NCCc1c(C)[nH]c2ccc(OC)cc12)C1=C(O)CC(c2ccccc2)CC1=O (centres undefined)	9	119*	-2	3	0
O=C(O)c1cccnc1SCc1ccccc1Cl	-35	-2	-4	2	108*
Cc1nc2ccc(NC(=O)N3CCOCC3)cc2s1	-7	-15	3	10*	0
O=C(CCl)c1ccc2c(c1)CCN2C(=O)C1CCCCC1	-46	-10	7	0	3
CC(C)(C)C(=O)N1CCN(c2ccc(NC(=O)c3ccc([N+](=O)[O-])o3)cc2)CC1	47	29	-12	x	-7
COc1ccc(/C=N/Nc2cc(N(C)C)nc(N(C)C)n2)cc1	-20	-65	-12	-1	0
CCOC(=O)c1cnc(Nc2nc3ccccc3o2)nc1CN1CCN(c2ccccc2)CC1	-14	x	x	0	x
